Laboratory results from PubChem BioAssay AID1508607 (The Scripps Research Institute Molecular Screening Center, 2020).
Hit rate of the full screen: of about 2,300 compounds, about 20 (0.9%) were called active. The list comes from a sample in which actives are over-represented; it also holds similar structures and randomly drawn compounds. Unmarked numbers belong to inactive results.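 The calls were made as follows: active = mean percent activation across replicates above the counterscreen hit cutoff of 9.17%; inactive = the rest.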

target: Glucose-dependent insulinotropic receptor (Homo sapiens) (UniProt Q8TDV5); assay: GPR119 activators in beta-arrestin cells, confirmation, counter-screen for GPR151 activator project, cell-based, PathHunter beta-arrestin, luminescence, set 2 (AID 1508607); details: 90 min, at 11.2 µM, active compounds read high;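 also: 0% = median of sample wells and 100% = wells given EA reagent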
Sequence (Q8TDV5 whole entry, looked up): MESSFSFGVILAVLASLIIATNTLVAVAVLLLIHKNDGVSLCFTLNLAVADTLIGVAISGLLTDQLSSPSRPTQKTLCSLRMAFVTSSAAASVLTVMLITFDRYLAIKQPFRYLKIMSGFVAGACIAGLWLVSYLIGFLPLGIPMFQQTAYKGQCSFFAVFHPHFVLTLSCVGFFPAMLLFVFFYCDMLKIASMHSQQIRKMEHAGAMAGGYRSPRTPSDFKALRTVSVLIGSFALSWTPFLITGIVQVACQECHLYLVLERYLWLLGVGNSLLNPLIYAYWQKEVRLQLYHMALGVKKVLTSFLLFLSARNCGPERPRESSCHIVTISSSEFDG

| Structure (SMILES) | activation |
| --- | --- |
| c1ccc(Oc2nc(NC3CC3)c3ncn(-c4ccsc4)c3n2)cc1 | 10.5% (active) |
| O=C(Cn1c(=O)oc2ccccc21)Nc1cccc(C(F)(F)F)c1 | 3.85% |
| CSC1=NCCN1C(=O)COc1ccc2ccccc2c1 | -1.84% |
| Cc1ccc(S(=O)(=O)N2CCN3C(=O)[C@H](Cc4ccc(Cl)cc4)NC(=O)[C@H]3C2)cc1 | 1.14% |
| CC[C@@H](C(=O)C(C)[C@@H](O)[C@H](C)CCc1ccc(C)c(O)c1C(=O)O)C1OC(CC)(C2CC[C@](O)(CC)[C@H](C)O2)C[C@@H]1C (stereo partly drawn) | 29.8% (active) |
| c1ccc(N2CCOCC2)c(Nc2nc3ccccc3n3cnnc23)c1 | 0.28% |
| CC(C)(C)NC(=S)Nc1cccc(F)c1 | 6.02% |
| CCc1ccc(NC(=O)Cn2nnc(C(=O)OC)c2C(=O)OC)cc1 | -0.08% |
| C=CCNc1nnc(-c2cc3c(CO)cnc(C)c3oc2=O)s1 | -2.69% |
| COc1ccc(-n2ncc3c(Nc4cccc(F)c4)ncnc32)cc1 | 2.73% |
| COc1cc(C2CC(=O)N3CN(C4CCCCC4)CSC3=C2C#N)cc(OC)c1OC (stereo not drawn) | -2.01% |
| Fc1ccc(-c2cnc3ccc(NCCCN4CCOCC4)nn23)cc1Cl | 2.09% |
| N#CCCN1CCN(c2ccc(F)cc2[N+](=O)[O-])CC1 | 3.88% |
| CSc1nc2sccn2c(=O)c1C(=O)NCc1ccccc1Oc1ccccc1 | -1.15% |
| COc1ccc2nc(N3CCCC(C(=O)NCCCOC(C)C)C3)sc2c1 (stereo not drawn) | 0.71% |
| O=C1N[C@H](Cc2ccc(O)cc2)C(=O)N2CCN(Cc3cnn(-c4cccc(Cl)c4)c3)C[C@H]12 | 3.76% |
| COc1ccc(C(=O)NCC2(c3ccccc3)CCCC2)cc1[N+](=O)[O-] | -1.92% |
| Cc1ccc(OC(C)c2nc(-c3ccc(OCC(N)=O)cc3)no2)cc1C (stereo not drawn) | 8.62% |
| COC(=O)c1ccccc1NC(=O)c1cc2ccccc2oc1=O | 2.29% |
| CCOC(=O)c1cc(-c2ccccc2)sc1NC(=O)c1ccc(OC)c(OC)c1 | -1.86% |
| COc1ccc(-c2cc(-c3ccccc3)c(C#N)c(SC3CCCCC3O)n2)cc1 (stereo not drawn) | 4.49% |
| CC(=O)c1c(C)[nH]c(C(=O)N2CCN(c3ncccn3)CC2)c1C | -3.09% |
| C=CCNC(=O)c1cccc(NS(=O)(=O)c2ccc(Cl)cc2)c1 | 4.37% |

| Structure (SMILES) | activation |
| --- | --- |
| CC1Oc2cccnc2N(Cc2cccc(C#N)c2)C1=O (stereo not drawn) | 0.9% |
| COc1ccc(-c2nc3c(=O)n(C)c4ccccc4c3o2)cc1 | -4% |
| COc1ccc(CNC(=O)C(NS(=O)(=O)c2ccc3c(c2)oc(=O)n3C)C(C)C)cc1 (stereo not drawn) | -0.7% |
| CC(C)c1onc(C(=O)Nc2cc(Cl)ccc2O)c1[N+](=O)[O-] | -3.34% |
| C=CCOc1ccc(/C=C2\NC(=S)N(c3ccc(OC)cc3)C2=O)cc1 | 1.06% |
| O=C1[C@H]2[C@H]3[C@H](O)[C@H](O)C/C(=N\OCc4ccccc4)[C@H]3CC[C@H]2C(=O)N1C1CCCCC1 | -1.69% |
| O=C(C1CCCN1S(=O)(=O)c1ccc(Cl)cc1)N1CCOCC1 (stereo not drawn) | 2.3% |
| C=CCN1C(=O)/C(=C2\SC(N3CCCCC3)=NC2=O)c2cc(Br)ccc21 | 2.45% |
| Cc1ccn2c(-c3csc(Nc4ccccc4)n3)c(C)nc2c1 | -1.87% |
| CC(=O)Cc1nsc(Nc2cccc(Cl)c2C)n1 | 6.59% |
| Cc1ccc(C)c(N2CCN(C(=O)c3ccc(S(=O)(=O)c4ccc(Br)cc4)c([N+](=O)[O-])c3)CC2)c1 | 4.42% |
| COc1ccc(C(=O)N/N=C/c2ccc(O)cc2O)cc1OC | 1.94% |
| CC(C)C1Nc2c(O)cc(Cl)c([N+](=O)[O-])c2C2C=CCC21 (stereo not drawn) | 10.3% (active) |
| CCOC(=O)N1CCN(C(=O)c2ccc3c(c2)NC(=O)C(CSCc2cc(C)ccc2C)N3)CC1 (stereo not drawn) | 2.54% |
| CCC(=O)N1CCN(c2ccc(NC(=O)C(C)(C)C)cc2)CC1 | 0.46% |
| CCC(C)NC(=O)c1cc2c(=O)oc3ccccc3c2s1 (stereo not drawn) | 4.04% |
| O=C(c1cccc(S(=O)(=O)N2CCOCC2)c1)N1CCCc2ccccc21 | -5.28% |
| COC(=O)c1cn(-c2ccccc2)nc1-c1ccc(F)cc1 | 0.06% |
| CCn1c(SC(C)C(=O)OC)nc2c(c1=O)SC(C)C2 (stereo not drawn) | -0.05% |
| O=C(NCCO)C(=O)Nc1cccc(Cl)c1Cl | 1.5% |
| O=S(=O)(/C=C/c1ccccc1)N1c2ccccc2C=CC1c1c[nH]c2ccccc12 (stereo not drawn) | -5.1% |
| O=C(Nc1ccccc1C(F)(F)F)c1cnn2c(C(F)(F)F)cc(-c3ccco3)nc12 | -0.72% |
| CC1CCC(=NNC(=O)c2ccccc2O)CC1 (stereo not drawn) | -3.51% |

| Structure (SMILES) | activation |
| --- | --- |
| CCCCOc1ccc(C(=O)Nc2c3c(nn2-c2cccc(Cl)c2)CSC3)cc1 | 5.97% |
| CC(C)(C)NC(=O)C1CCN(S(=O)(=O)c2ccc(Br)s2)CC1 | 3.94% |
| C/C(=N/NC(=O)CNC(=O)c1ccccc1F)c1cccc([N+](=O)[O-])c1 | -2.45% |
| C(=N\Nc1nnnn1-c1cccc2ccccc12)/c1ccc2c(c1)OCO2 | 3.7% |
| COc1ccc(CCNc2ccnc(Nc3ccc(-n4ccnc4)cc3)n2)cc1 | 12.4% (active) |
| CCC(C)NC(=O)c1cc(=O)[nH]c2ccc(Br)cc12 (stereo not drawn) | 47.8% (active) |
| O=C(NCc1ccco1)c1ccc2ccccc2c1 | 1.88% |
| CCN(CC)c1ccc2cc(-c3nnc(NCc4ccc(F)cc4)s3)c(=O)oc2c1 | 0.77% |
| CCC(=O)N1CCN(c2ccc(NC(=O)c3ccco3)cc2)CC1 | 0.71% |
| COC(=O)c1c(OCC2CCCCO2)cc(=O)n2c1CCN(Cc1ccsc1)CC2 (stereo not drawn) | 0.67% |
| COc1cc2nc(SCC(N)=O)n3nc(CCn4nc(C)cc4C)nc3c2cc1OC | 1.45% |
| CC(C)c1ccccc1OCC(=O)Nc1ccccc1Cl | -0.8% |
| COc1ccc(-n2ncc3c(Nc4ccc(C(C)C)cc4)ncnc32)cc1 | 9.19% (active) |
| Cn1c(SCc2ccc(F)cc2)nc2ccc(C(=O)N3CCC(C(N)=O)CC3)cc21 | 0.07% |
| COc1cc(/C=N/NC(=O)CCCC(=O)N/N=C/c2ccc(O)c(OC)c2)ccc1O | -0.52% |
| CCN(CC)c1cc(C)c2ccccc2n1 | 1.75% |
| Cc1nccc2[nH]c(=O)c(C(=O)NC3CCN(Cc4ccccc4)CC3)cc12 | 0.02% |
| Cc1ccccc1-n1cc(-c2ccccc2)[nH]c1=S | -4.28% |
| CC(=O)c1ccc(NCN2C(=O)C3CC=C(Cl)CC3C2=O)cc1 (stereo not drawn) | 2.21% |
| O=C(CNc1ccccc1)N/N=C/c1cc([N+](=O)[O-])ccc1O | -3.89% |
| COc1ccc(N2CCN(C(=O)c3ccc(SCc4ccccc4F)c([N+](=O)[O-])c3)CC2)cc1 | 0.52% |
| CC1=NNC(=O)C1CCC(=O)N/N=C(\C)c1ccc(C)cc1 (stereo not drawn) | -4.69% |
